Source: PubChem BioAssay (Tox21)
Where “and” joins values, the source holds several entries; their conditions need not be identical. Equal values may be shown once. Results filed as inconclusive are left out. Where a structure was tested more than once in an assay, its records may differ in their call. Calls of active or inactive are those of the source. Unless noted, the call rests on the fitted dose curve; in most records, active means well fitted curve in the direction sought with a large enough effect in the repeat runs; inconclusive means weak or mixed curves; inactive means no such curve, though single readings can be large; an effect the other way counts as inactive or inconclusive.

Assays:
[1] = A CellTox Green Cytotoxicity Assay to monitor cytotoxicity in HepG2 cells - 32 hour (AID 1224883); further: nearly all actives have a fitted effect of over 50% in size; further: potency means the concentration at half of the fitted maximal effect
Summary of the method: (§1)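 Measurements at 0, 8, 16, 24, 32 and 40 h of treatment captured CellTox Green fluorescence in HepG2 cells that had been co-plated with reagent and preincubated 5 h at 37 C/5% CO2.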

[2] = A CellTox Green Cytotoxicity Assay to monitor cytotoxicity in HEK293 cells - 8 hour (AID 1224884); further: nearly all actives have a fitted effect of over 35% in size; further: potency means the concentration at half of the fitted maximal effect
Summary of the method: (§2)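 Tox21 screen in HEK293: membrane-impermeant cyanine dye fluoresces on binding dead-cell DNA; compound pinned 5 h post-seeding, plates held at 37 C, signal read repeatedly through 40 h.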

[3] = qHTS RealTime-Glo MT Cell Viability Assay in HepG2 cells - 16 hour (AID 1224885); further: nearly all actives have a fitted effect of over 50% in size; further: potency means the concentration at half of the fitted maximal effect
Summary of the method: (§3)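 HepG2 cells (600/well) were dispensed with RealTime-Glo reagents, incubated 5 h at 37 °C, then treated with compounds in DMSO for up to 40 h. Nonlytic NanoLuc luminescence reflecting viable cells was read at each stated time point.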

[4] = qHTS RealTime-Glo MT Cell Viability Assay in HEK293 cells - 24 hour (AID 1224886); further: nearly all actives have a fitted effect of over 50% in size; further: potency means the concentration at half of the fitted maximal effect; on activity change, negative = cytotoxicity: top concentration of the series differs between compounds
Summary of the method: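 HEK293 cells seeded with NanoLuc/prosubstrate reagent, rested 5 h at 37 C, then dosed and kept at 37 C up to 40 h. Nonlytic real-time luminescence from viable cells read at 0, 8, 16, 24, 32 and 40 h.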

[5] = qHTS RealTime-Glo MT Cell Viability Assay in HEK293 cells - 8 hour (AID 1224887); further: nearly all actives have a fitted effect of over 50% in size; further: potency means the concentration at half of the fitted maximal effect; on activity change, negative = cytotoxicity: top concentration of the series differs between compounds
Summary of the method: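 HEK293 + NanoLuc + prosubstrate, 600 cells/well; 5 h, 37 C/5% CO2; compound 23 nL in DMSO by pintool; 37 C; luminescence read at 0, 8, 16, 24, 32 and 40 h time points.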

[6] = A CellTox Green Cytotoxicity Assay to monitor cytotoxicity in HEK293 cells - 16 hour (AID 1224888); further: nearly all actives have a fitted effect of over 35% in size; further: potency means the concentration at half of the fitted maximal effect
Summary of the method: as §2

[7] = qHTS RealTime-Glo MT Cell Viability Assay in HepG2 cells - 0 hour (AID 1224889); further: nearly all actives have a fitted effect of over 50% in size
Summary of the method: as §3

[8] = A CellTox Green Cytotoxicity Assay to monitor cytotoxicity in HepG2 cells - 8 hour (AID 1224890); further: nearly all actives have a fitted effect of over 45% in size; further: potency means the concentration at half of the fitted maximal effect
Summary of the method: as §1

[9] = qHTS assay to identify small molecule antagonists of the androgen receptor (AR) signaling pathway using the MDA cell line in the presence of 0.5 nM R1881 - cell viability counter screen (AID 1259242); further: nearly all actives have a fitted effect of over 45% in size; further: potency means the concentration at half of the fitted maximal effect
Summary of the method: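 Concentration-response screen of compounds for toxicity in MDA-kb2 reporter cells: 16 hr at 37C with 0.5 nM R1881, endpoint live-cell protease fluorescence measured in the reporter wells.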

[10] = molecular target: Androgen receptor (Homo sapiens) (UniProt P10275); assay: qHTS assay to identify small molecule antagonists of the androgen receptor (AR) signaling pathway using the MDA cell line in the presence of 0.5 nM R1881 (AID 1259243); further: nearly all actives have a fitted effect of over 50% in size; further: potency means the concentration at half of the fitted maximal effect
Summary of the method: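 With R1881 held at 0.5 nM (final), compound effects on MMTV-luciferase expression in MDA-kb2 cells were scored by luminescence after a 16 hr, 37C incubation.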

[11] = qHTS assay to identify small molecule HDAC inhibitors (AID 1259364);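 further: wild-type HCT-116 cells with endogenous class I/II HDAC activity; top concentration of the series differs between compounds; nearly all actives have a fitted effect of over 45% in size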
Summary of the method: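 Screening used wild-type human colon HCT-116 cells incubated overnight, dosed with compounds for 2 hours, and assayed with a homogeneous luminogenic HDAC I/II reagent for 30 minutes at room temperature.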

[12] = qHTS assay to identify small molecule HDAC inhibitors - cell viability counter screen (AID 1259365); further: nearly all actives have a fitted effect of over 50% in size; further: potency means the concentration at half of the fitted maximal effect; on activity change, negative = cytotoxicity: series mostly up to about 92 µM
Summary of the method: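 HCT-116 wild-type, overnight attachment; 2hr drug exposure, 37C; CellTiter-Glo luminescent ATP readout after 30min RT.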

[13] = qHTS assay to identify small molecule agonists of the sonic hedgehog signaling (Shh) pathway - cell viability counter screen (AID 1259366); further: nearly all actives have a fitted effect of over 50% in size; further: potency means the concentration at half of the fitted maximal effect
Summary of the method: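 Compounds in DMSO were pin-transferred onto 3T3 Gli1-Luc cells that had settled 4hr; plates then stood 24hr at 37C and 5% CO2. One hour before the end, CellTiter-Fluor was added and fluorescence recorded.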

[14] = qHTS assay to identify small molecule antagonists of the sonic hedgehog signaling (Shh) pathway - cell viability counter screen (AID 1259367); further: nearly all actives have a fitted effect of over 55% in size; further: potency means the concentration at half of the fitted maximal effect
Summary of the method: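 Conditioned medium drove Shh signaling in 3T3 Gli1-Luc cells exposed to compounds at 37C and 5% CO2. Viability was determined from CellTiter-Fluor fluorescence, with reagent incubated 1 hr after 23 hr of treatment.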

[15] = qHTS assay to identify small molecule agonists of the sonic hedgehog signaling (Shh) pathway (AID 1259368; calls by dose curve;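 further: NIH/3T3-derived 3T3Gli1-Luc cells carrying a stable Gli1-driven firefly luciferase reporter; series mostly up to about 92 µM; nearly all actives have a fitted effect of over 15% in size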)
Summary of the method: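 Hedgehog pathway agonism scored by increased firefly luciferase luminescence in 3T3Gli1-Luc cells treated 24 hr at 37 C; detection used a 30 min room-temperature reagent incubation.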

[16] = qHTS assay to identify small molecule antagonists of the sonic hedgehog signaling (Shh) pathway (AID 1259369; calls by dose curve; further: nearly all actives have a fitted effect of over 45% in size; further: potency means the concentration at half of the fitted maximal effect)
Summary of the method: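 NIH/3T3 stable Gli1-Luc clone, 2,000 cells/well, 4hr settle; cpd + conditioned medium 24hr; Luc reagent 30min RT; luminescence.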

[17] = molecular target: Estrogen receptor beta (Homo sapiens) (UniProt Q92731); assay: qHTS assay to identify small molecule agonists of the estrogen receptor beta (ER-beta) signaling pathway (AID 1259377; active means well fitted activation curve with a large enough effect in the signal ratio in the repeat runs, not every such curve was filed as active; the % refers to the signal ratio)
Summary of the method: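 qHTS in ER-beta-UAS-bla HEK293T cells: 6 hr settling, then 16 hr compound at 37C, then LiveBLAzer substrate 2 h at RT before fluorescence reading.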

[18] = molecular target: Estrogen receptor (Homo sapiens) (UniProt P03372); assay: qHTS assay to identify small molecule antagonists of the estrogen receptor alpha (ER-alpha) signaling pathway using the BG1 cell line in the presence of 0.1 nM 17-beta-estradiol (AID 1259244); further: nearly all actives have a fitted effect of over 50% in size; further: potency means the concentration at half of the fitted maximal effect
Summary of the method: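 Compounds were tested against 0.1 nM (final) 17beta-estradiol in VM7Luc4E2 cells, which express full-length ER-alpha and an ERE-luciferase reporter; luminescence was recorded following 22 h exposure.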

[19] = qHTS assay to identify small molecule antagonists of the estrogen receptor alpha (ER-alpha) signaling pathway using the BG1 cell line in the presence of 0.1 nM 17-beta-estradiol - cell viability counter screen (AID 1259241); further: nearly all actives have a fitted effect of over 40% in size; further: potency means the concentration at half of the fitted maximal effect
Summary of the method: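 Following 5 days in phenol red-free medium with charcoal-stripped serum, VM7Luc4E2 cells received test compounds alongside 0.1 nM 17beta-estradiol (final) at 37C for 22 hr. Live cells were then quantified via protease-substrate fluorescence.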

[20] = qHTS assay to identify small molecule phospholipidosis (PLD) inducers (AID 1259344; active means well fitted curve in the direction sought with a large enough effect; an effect the other way counts as inactive or inconclusive)
Summary of the method: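 After 4 h attachment on collagen I, HepG2 cells were dosed with compound alongside LipidTOX Red, kept 24 h at 37 C, fixed, and imaged for lamellar phospholipid pits.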
On the % scale 0 is the no-effect control and ±100 the full control effect.

Estrogen receptor beta (Homo sapiens), sequence (Q92731 whole entry, looked up): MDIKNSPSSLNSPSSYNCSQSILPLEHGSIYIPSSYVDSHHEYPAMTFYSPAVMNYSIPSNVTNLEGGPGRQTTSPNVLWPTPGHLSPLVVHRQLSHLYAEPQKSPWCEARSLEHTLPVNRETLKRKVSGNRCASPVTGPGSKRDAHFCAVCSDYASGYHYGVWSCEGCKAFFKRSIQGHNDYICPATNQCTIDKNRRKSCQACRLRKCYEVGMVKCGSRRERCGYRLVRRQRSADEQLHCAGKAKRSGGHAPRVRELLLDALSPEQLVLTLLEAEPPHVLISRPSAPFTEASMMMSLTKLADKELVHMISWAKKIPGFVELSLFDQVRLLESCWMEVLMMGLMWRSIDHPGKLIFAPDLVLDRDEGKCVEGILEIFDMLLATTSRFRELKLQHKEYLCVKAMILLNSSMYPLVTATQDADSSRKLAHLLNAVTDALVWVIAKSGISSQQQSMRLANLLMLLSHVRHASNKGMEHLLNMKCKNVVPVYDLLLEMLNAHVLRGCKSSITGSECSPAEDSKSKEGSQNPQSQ
Estrogen receptor (Homo sapiens), sequence (P03372 whole entry, looked up): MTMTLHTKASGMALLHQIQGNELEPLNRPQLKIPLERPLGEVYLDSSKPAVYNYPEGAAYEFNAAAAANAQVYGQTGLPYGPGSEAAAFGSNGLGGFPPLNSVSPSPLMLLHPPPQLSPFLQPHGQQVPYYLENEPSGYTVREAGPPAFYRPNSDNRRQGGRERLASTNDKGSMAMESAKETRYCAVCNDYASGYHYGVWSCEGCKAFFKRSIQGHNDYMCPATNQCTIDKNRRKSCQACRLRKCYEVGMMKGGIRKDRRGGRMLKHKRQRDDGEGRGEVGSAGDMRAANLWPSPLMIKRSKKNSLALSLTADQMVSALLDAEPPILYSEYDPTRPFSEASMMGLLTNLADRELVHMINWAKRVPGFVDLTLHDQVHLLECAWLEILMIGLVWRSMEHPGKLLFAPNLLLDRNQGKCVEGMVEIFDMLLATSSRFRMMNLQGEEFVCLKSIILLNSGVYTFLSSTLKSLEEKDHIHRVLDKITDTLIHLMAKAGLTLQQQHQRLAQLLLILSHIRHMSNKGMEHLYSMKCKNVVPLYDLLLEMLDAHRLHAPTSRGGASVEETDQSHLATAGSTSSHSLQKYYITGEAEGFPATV
Androgen receptor (Homo sapiens), sequence (P10275 whole entry, looked up): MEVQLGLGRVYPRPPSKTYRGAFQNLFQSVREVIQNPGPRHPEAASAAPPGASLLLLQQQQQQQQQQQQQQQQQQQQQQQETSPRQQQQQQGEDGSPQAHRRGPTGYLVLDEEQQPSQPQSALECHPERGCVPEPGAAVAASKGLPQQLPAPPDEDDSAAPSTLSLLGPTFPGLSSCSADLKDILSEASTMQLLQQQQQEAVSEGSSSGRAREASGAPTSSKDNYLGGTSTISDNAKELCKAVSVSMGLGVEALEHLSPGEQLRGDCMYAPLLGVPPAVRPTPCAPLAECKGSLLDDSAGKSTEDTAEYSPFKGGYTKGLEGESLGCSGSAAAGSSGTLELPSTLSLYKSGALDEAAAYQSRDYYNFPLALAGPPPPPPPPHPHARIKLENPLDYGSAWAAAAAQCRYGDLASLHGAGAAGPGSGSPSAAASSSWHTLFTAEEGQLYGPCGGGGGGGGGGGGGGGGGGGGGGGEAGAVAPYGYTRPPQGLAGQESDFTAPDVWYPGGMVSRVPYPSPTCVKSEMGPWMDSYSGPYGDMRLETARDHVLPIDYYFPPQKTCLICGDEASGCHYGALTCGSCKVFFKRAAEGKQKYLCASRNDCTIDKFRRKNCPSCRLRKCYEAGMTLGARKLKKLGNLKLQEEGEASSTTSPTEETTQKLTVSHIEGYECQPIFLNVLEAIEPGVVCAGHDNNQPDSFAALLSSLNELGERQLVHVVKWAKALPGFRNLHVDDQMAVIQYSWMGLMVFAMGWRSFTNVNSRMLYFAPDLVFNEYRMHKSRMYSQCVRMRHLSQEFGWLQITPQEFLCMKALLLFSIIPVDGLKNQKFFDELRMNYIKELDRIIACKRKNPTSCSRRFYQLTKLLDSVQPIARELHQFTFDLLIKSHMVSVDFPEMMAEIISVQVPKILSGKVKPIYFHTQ

CCC(C)c1cc(C(C)(C)C)cc(-n2nc3ccccc3n2)c1O (stereo not drawn)
inactive: Potency [1] | Potency [2] | Potency [3] | Potency [4] | Potency [5] | Potency [6] | Potency [7] | Potency [8] | Potency [9] | Potency [10] | Potency [11] | Potency [12] | Potency [13] | Potency [14] | Potency [15] | Potency [16] | Potency [17]

CCCCCCCCCCCCCCCCCCn1cc[n+](C)c1
inactive: Potency [5] | Potency [7] | Potency [11] | Potency [12] | Potency [15]
active: Potency [1] 19.4 µM | Potency [2] 24.4 µM | Potency [3] 43.4 µM | Potency [4] 15.4 µM | Potency [6] 27.4 µM | Potency [8] 38.7 µM | Potency [9] 34.2 µM | Potency [10] 3.83 µM | Potency [18] 15.3 µM | Potency [13] 30.5 µM | Potency [14] 30.5 µM | Potency [16] 0.0542 µM

CCCCN(CCCC)C(=S)[S-].CCCCN(CCCC)C(=S)[S-].[Zn+2]
active: Potency [1] 21.9 µM | Potency [3] 34.7 µM | Potency [4] 11 µM | Potency [5] 15.5 µM | Potency [19] 17.2 µM | Potency [18] 13.7 µM | Potency [13] 5.44 µM | Potency [14] 6.85 µM | Potency [16] 4.85 µM
inactive: Potency [2] | Potency [6] | Potency [7] | Potency [8] | Potency [11] | Potency [12] | Potency [15]

CCOC(=O)CC(=O)CCl
inactive: Potency [1] | Potency [2] | Potency [3] | Potency [6] | Potency [7] | Potency [8] | Potency [19] | Potency [9] | Potency [18] | Potency [11] | Potency [12] | Potency [13] | Potency [14] | Potency [15] | Potency [16]
active: Potency [4] 43.6 µM | Potency [10] 30.6 µM

BrC(Br)Br
inactive: Potency [1] | Potency [2] | Potency [3] | Potency [4] | Potency [5] | Potency [6] | Potency [8] | Potency [19] | Potency [9] | Potency [11] | Potency [12] | Potency [13] | Potency [14] | Potency [15] | Potency [16]

Fc1cccc(Cl)c1CCl
inactive: Potency [1] | Potency [2] | Potency [3] | Potency [4] | Potency [5] | Potency [6] | Potency [8] | Potency [18] | Potency [12] | Potency [13] | Potency [16] | Potency [17]

CN(C)S(=O)(=O)N(SC(F)(Cl)Cl)c1ccccc1
inactive: Potency [2] | Potency [8] | Potency [11] | Potency [15]
active: Potency [1] 5.49 µM | Potency [3] 15.5 µM | Potency [4] 4.36 µM | Potency [5] 9.77 µM | Potency [6] 19.5 µM | Potency [13] 6.11 µM | Potency [14] 12.2 µM | Potency [16] 2.17 µM

CCCCCCCCCCCCBr
inactive: Potency [1] | Potency [2] | Potency [3] | Potency [4] | Potency [5] | Potency [6] | Potency [8] | Potency [9] | Potency [18] | Potency [12] | Potency [13] | Potency [14] | Potency [15] | Potency [16]

CC(C)N1C(=O)N(c2ccccc2)CSC1=NC(C)(C)C
active: Potency [4] 19.5 µM | Potency [10] 54.5 µM
inactive: Potency [1] | Potency [2] | Potency [3] | Potency [6] | Potency [7] | Potency [8] | Potency [19] | Potency [9] | Potency [11] | Potency [12] | Potency [13] | Potency [14]

COc1ccc(N)cc1N
inactive: Potency [1] | Potency [2] | Potency [3] | Potency [6] | Potency [7] | Potency [8] | Potency [15]
active: Potency [4] 40.1 µM | Potency [5] 25.3 µM | Potency [12] 15.8 µM | Potency [13] 9.99 µM and 29.4 µM | Potency [16] 3.55 µM and 8.29 µM

CCSC(C)CC1CC(=O)C(/C(CC)=N/OC/C=C/Cl)=C(O)C1 (stereo not drawn)
inactive: Potency [1] | Potency [2] | Potency [3] | Potency [4] | Potency [5] | Potency [6] | Potency [8] | Potency [19] | Potency [9] | Potency [18] | Potency [11] | Potency [12] | Potency [13] | Potency [14] | Potency [15] | Potency [16] | Potency [17]

C[CH2][Hg][N]1C(=O)C2C(C1=O)C1(Cl)C(Cl)=C(Cl)C2(Cl)C1(Cl)Cl (stereo not drawn)
inactive: activity change, negative = cytotoxicity [12] -3.87% [at 19 µM] | activity change [15] -11.5% [at 18.9 µM, stronger effect = higher value]
active: Potency [1] 8.27 µM | Potency [2] 4.65 µM | Potency [3] 6.57 µM | Potency [4] 2.33 µM | Potency [5] 3.69 µM | Potency [6] 4.65 µM | Potency [8] 8.27 µM | Potency [19] 13 µM | Potency [13] 7.3 µM | Potency [16] 14.6 µM

C[C@@H](Oc1ccc(Cl)cc1Cl)C(=O)O
inactive: Potency [1] | Potency [2] | Potency [3] | Potency [4] | Potency [5] | Potency [6] | Potency [8] | Potency [19] | Potency [9] | Potency [18] | Potency [12] | Potency [13]

O=c1[nH]c2ccccc2n1C1CCN(CCCC(c2ccc(F)cc2)c2ccc(F)cc2)CC1
54.9 µM (active) and inactive: Potency [8]
inactive: Potency [2] | Potency [6] | Potency [7] | Potency [11] | Potency [12] | Potency [15] | Potency [17]
49 µM (active) and inactive: Potency [3]
active: Potency [1] 24.5 µM | Potency [4] 12.3 µM and 16.9 µM | Potency [5] 15.5 µM | Potency [18] 48.6 µM | Potency [13] 27.3 µM

CCCCCCCCCC[N+](C)(C)CCCCCCCCCC
inactive: Potency [20] | Potency [15]
active: Potency [1] 9.77 µM | Potency [2] 17.4 µM | Potency [3] 11 µM | Potency [4] 1.74 µM | Potency [5] 21.9 µM | Potency [6] 17.4 µM | Potency [8] 19.5 µM | Potency [18] 30.6 µM | Potency [12] 68.6 µM | Potency [13] 21.7 µM | Potency [16] 0.969 µM

O=C1C=CC(=O)c2ccccc21
inactive: Potency [2] | Potency [6] | Potency [15]
active: Potency [1] 12.3 µM | Potency [3] 19.5 µM | Potency [4] 5.49 µM | Potency [5] 6.16 µM | Potency [8] 15.5 µM | Potency [19] 19.3 µM | Potency [9] 30.6 µM | Potency [18] 10.9 µM | Potency [12] 48.6 µM | Potency [13] 12.2 µM | Potency [16] 4.33 µM
